The record followed here is PubChem BioAssay (NCATS).

Results filed as inconclusive are left out. Where a call stands in place of a potency, no number is given. The source made the active and inactive calls. The call rests on the fitted dose curve; in most records, active means well fitted inhibition curve with a large enough effect; inconclusive means small, poorly fitted or top-dose-only effect; inactive means flat fitted curve, though single readings scatter.

The assay deals with Calcium and integrin-binding protein 1 (Homo sapiens) (UniProt Q99828). Description: Primary qHTS for Identification of Calcium Integrin Binding Protein 1 (CIB1) Competitor (AID 1508620).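 Further: GST tagged CIB1 binding a fluorescein labelled alphaIIb integrin peptide tracer; top concentration of the series differs between compounds.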 The following applies: CIB1-GST / FITC-alphaIIb peptide fluorescence polarization; series mostly up to 114 µM. In short, it runs like this: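 Fluorescence polarization competition: CIB1-GST (1 uM final) preincubated with compound 15 min at room temperature, then FITC-labeled alphaIIb peptide (100 nM final) added for another 15 min. Polarization read at Ex 480/Em 540.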
Calcium and integrin-binding protein 1 (Homo sapiens), sequence (Q99828 whole entry, looked up): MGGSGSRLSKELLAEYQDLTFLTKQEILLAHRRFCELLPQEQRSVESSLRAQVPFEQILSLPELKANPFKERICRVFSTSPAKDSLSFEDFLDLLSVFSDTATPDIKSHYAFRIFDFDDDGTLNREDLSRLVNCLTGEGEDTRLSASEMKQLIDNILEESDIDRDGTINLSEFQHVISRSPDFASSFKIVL
(Quantitative high-throughput screening tests each substance at several concentrations.)
With `CC(C)(C)OC(=O)NCCCNc1ncnc2ccc(-c3ccc4c(c3)OCO4)cc12`, the Potency entry was “inactive”.

In the case of `CC1=C(C(=O)NCc2ccccc2)C(c2ccccc2Br)N=C(Nc2nc3ccccc3o2)N1` (stereo not given), the Potency entry is “inactive”.

In the case of `CN(Cc1ccccc1)C(=O)C1CCN(Cc2cccc3ccccc23)CC1`, the Potency entry was “inactive”.

Regarding `O=C1Cc2cc(S(=O)(=O)N3CCN(c4cccc(C(F)(F)F)c4)CC3)ccc2N1`, the Potency result was “inactive”.

Regarding `COc1cccc(C2c3c(ncn(-c4ccc(NC(C)=O)cc4)c3=N)Oc3ccc4ccccc4c32)c1` (stereo not given), the Potency entry was “inactive”.

For `O=C(CNC(=O)c1ccncc1)OC(C(=O)Nc1cc(C(F)(F)F)ccc1Cl)c1ccccc1` (stereo not given), the Potency entry is “inactive”.

As for `CC(C)(C#CCSc1nnc(-c2cccc3ccccc23)o1)OC(=O)c1ccc(F)cc1`, the Potency entry was “inactive”.

As for `Cc1cc(-c2nc(Nc3ccc(F)c(F)c3)c3ccccc3n2)cc(C)n1`, the Potency entry is “inactive”.

For `CC(=O)N1CCN(c2ccc(N)cc2)CC1`, the Potency result was “inactive”.

As to `S=P(c1ccccc1)(c1ccccc1)c1nc(CCCc2ccccc2)n2ccccc12`, the Potency entry was “inactive”.

`FC(F)(F)c1ccccc1-c1nccc(NCc2ccc(-c3cccnc3)cc2)n1`: the Potency entry is “inactive”.

Take `Cc1nc(CCNc2ncnc3ccc(-c4ccc5c(c4)OCO5)cc23)cs1`: the Potency result was “inactive”.

`COc1cc(O)c(C(CC(=O)N2CCCC(COc3ccc(F)cc3)C2)c2ccc3c(c2)OCO3)c(OC)c1` (stereo not given): the Potency result was “inactive”.

On to `O=C(NC1CCCc2c1cnn2CCO)c1ccccn1` (stereo not given), for which the Potency entry is “inactive”.

Turning to `O=C1CCCC2=C1C(c1[nH]ncc1Cl)NC(=NCCc1ccccc1)N2` (stereo not given), the Potency result is “inactive”.

On to `COc1cc(O)c(C(CC(=O)N2CCC(Cc3ccccc3)CC2)c2ccc(OC)c(OC)c2)c(OC)c1` (stereo not given), for which the Potency entry is “inactive”.

For `Cc1cc(NC(=O)Nc2nnc(C3CCCCC3)s2)ccc1Br`, the Potency result is “inactive”.

With `c1cncc(-c2ccc(CNc3nc(-n4ccnc4)nc4ccccc34)cc2)c1`, the Potency result is “inactive”.

With `CN(C)c1ccc2c(=O)n3nc(Nc4ccc5c(c4)CCC5)sc3nc2c1`, the Potency result is “inactive”.

`O=S1(=O)N=C(Oc2ccccc2C(F)(F)F)c2ccccc21`: the Potency entry was “inactive”.

For the compound `Cc1cc(C)nc(NC(=S)N2CCN(c3cncnc3)CC2)c1`, the Potency result is “inactive”.

For `Cc1ccc(C)c(OCCn2c(CCNC(=O)C3CCCCC3)nc3ccccc32)c1`, the Potency entry was “inactive”.

Regarding `Cc1cnc(-c2ccccc2C(C)C)nc1NCC1CCN(C2COC2)CC1`, the Potency result is “inactive”.

Turning to `COc1ccc(-c2nnc3n2N=C(c2cccc(OC)c2)CS3)cc1`, the Potency entry is “inactive”.

Take `COc1cccc(C2c3c(ncn(-c4ccncc4)c3=N)Oc3ccc4ccccc4c32)c1` (stereo not given): the Potency entry is “inactive”.

For the compound `Cc1ccsc1CN(C)c1ncnc2ccc(-c3ccoc3)cc12`, the Potency result was “inactive”.

Consider `CC(C)(C)[C@H](NC(=O)c1ccc(N)c(Cl)c1)C(=O)N1CCC[C@H]1C(=O)N[C@H](C#N)Cc1nn[nH]n1`, for which the Potency entry is “inactive”.

For `FC(F)(F)c1ccccc1-c1nc(NCc2ccc(Cl)cc2)c2ccccc2n1`, the Potency result was “inactive”.

Turning to `COc1cccc(CNc2ccc(S(=O)(=O)Nc3cnc4ccccc4c3)cc2)c1O`, the Potency entry is “inactive”.

As for `Brc1ccc(-c2csc(N3CCCCC3)n2)cc1`, the Potency entry was “inactive”.

`CCOC(=O)c1ccc(-c2ccc3ncnc(NCc4ccc(C)o4)c3c2)o1`: the Potency entry was “inactive”.

In the case of `COc1cc(O)c(C(CC(=O)N2CCC(c3ccccc3)CC2)c2ccc(C)cc2)c(OC)c1` (stereo not given), the Potency entry is “inactive”.

Take `COc1ccc(N2C[C@]34C=C[C@H](O3)C(C(=O)O)C4C2=O)cc1` (stereo not given in full): the Potency entry is “inactive”.

Regarding `Fc1cc(Cl)cc(-c2ccc(CNc3nc(-c4ccccc4C(F)(F)F)nc4ccccc34)cc2)c1`, the Potency result was “inactive”.

On to `CN1CCN(c2nnc(NC(=O)Nc3ccc(Cl)c(Cl)c3)s2)CC1`, for which the Potency result was “inactive”.

On to `CC(C)(C)OC(=O)N1CCN(c2ccc(NCc3cc(-c4ccc(C#N)cc4)co3)cc2)CC1`, for which the Potency result was “inactive”.

In the case of `COc1ccc(N2Cc3cccc(C(=O)O)c3C2=O)cc1OC`, the Potency result was “inactive”.

As for `CCc1ccc(NC(=O)c2cnn3c(C)cc(-c4ccccc4)nc23)cc1`, the Potency result was “inactive”.

For the compound `CC(=O)N1CCc2cc(S(=O)(=O)N3CCN(S(=O)(=O)c4c(F)cccc4F)CC3)ccc21`, the Potency entry was “inactive”.

Regarding `N#Cc1nc(NCC(F)F)c2ncn(-c3cc(F)cc(F)c3)c2n1`, the Potency result is “inactive”.
